SMILES strings stand for the structures. The whole screen tested about 420,000 compounds, of which about 50,000 (12%) were called active. Another 26% or so got no clear call; they are omitted. Calls follow the shape of the dose curve; as a rule, active = well fitted inhibition curve with a large enough effect; inconclusive = small, poorly fitted or top-dose-only effect; inactive = flat fitted curve, though single readings scatter. The entries come from a sample that favours actives as a whole. A call without a number means that no potency is given here.
Potency is read from the fitted curve at half-maximal effect.

The nature of the test: qHTS for Inhibitors of human tyrosyl-DNA phosphodiesterase 1 (TDP1): qHTS in cells in presence of CPT. Also: nearly all actives have a fitted effect of over 55% in size. The settings on record: chicken DT40 Tdp1-/-;hTDP1 cells + 20 nM CPT, ATP luminescence, 48 h; series mostly up to 46.2 µM. In short, it runs like this: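 Chicken DT40 Tdp1-/- cells stably complemented with human TDP1 were seeded at 400 cells/well in medium containing 20 nM camptothecin, exposed to pin-transferred compounds, and grown at 37 °C for at least 48 hr. Viability was read as ATP luminescence.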
In general terms: qHTS replaces the single test concentration by a dilution series.
Regarding `CCS(=O)(=O)NCCc1ccc(OC)c(OC)c1`, the Potency result was “inactive”. Same read-out and setting: the value for `CN=C(c1ccccc1)c1c(C)cccc1C` was “inactive”; that for `COC(=O)C1=C(C)N(Cc2ccccc2)C(=NCCCOC(C)C)N[C@H]1c1ccccc1` was 6.51 µM (active). Still for that read-out and setting: in the case of `Cn1nc(-c2ccccc2)c(CO)c1Sc1ccccc1` it was “inactive”; in that of `CCc1ccc(OC(C)C(=O)Nc2ccc(S(=O)(=O)Nc3cc(C)on3)cc2)cc1` (centres undefined), “inactive”. On the same count and under the same terms, the value for `CCN(CC)CCCNC(=O)c1cn(C)c2ccc(S(=O)(=O)N(C)C3CCCCC3)cc2c1=O` was “inactive”; that for `Cc1nn(CCCC(=O)NCc2ccccc2Cl)c(=O)c2nccn12` was “inactive”.

For `Fc1ccc(CNc2nc3ccccc3n3nnnc23)cc1`, the Potency entry was “inactive”. Same read-out and setting: the value for `CCc1cnc2c(c1SCC(=O)N1CCC(C)CC1)c(=O)n(C)c(=O)n2C` was 20.6 µM (active); that for `CSc1ccc(NC(=O)Cn2nnnc2-c2ccccc2F)cc1` was “inactive”; that for `Cc1ccc2oc(=O)ccc2c1` was “inactive”.

In the case of `CCOC(=O)C1=C(O)CSC1=Nc1cccc(Cl)c1`, the Potency entry was “inactive”. Still for that read-out and setting: in the case of `CC1=NN(c2ccc(Cl)c(C(=O)O)c2)C(=O)/C1=C/c1ccc(-c2ccccc2[N+](=O)[O-])o1` it was “inactive”; in that of `CCOC(=O)c1c(C)oc2nc(C)nc(Nc3ccc(CC)cc3)c12`, “inactive”. With `CCOC(=O)Cn1c2c(c(-c3ccccc3OC)cc1=O)CCCC2`, the Potency result was “inactive”. Same read-out and setting: the value for `Brc1ccccc1C1N=C(c2ccccc2)NO1` (centres undefined) was “inactive”; that for `c1ccc(C2CNCc3c2ccc2ccccc32)cc1` (centres undefined) was 14.6 µM (active). Take `Cc1cc(C)c2cc(CN(Cc3cccs3)Cc3nnnn3CC3CCCO3)c(=O)[nH]c2c1` (centres undefined): the Potency is 23.1 µM (active). Still for that read-out and setting: the value for `Cc1cc(C)nc(/N=C2\NC(=O)CC(C(=O)O)N2c2ccc(Cl)cc2Cl)n1` (centres undefined) was “inactive”. The same measure, in the same setting: the value for `O=C(c1ccco1)N1CCN(C(=O)C2CC(c3ccc(F)cc3)=NO2)CC1` (centres undefined) was “inactive”; that for `O=C1CC[C@@H](C(=O)N2CSC[C@@H]2C(=O)Nc2ccc(C(F)(F)F)cc2)N1` was “inactive”. The same measure, in the same setting: in the case of `CC1(C(=O)NS(=O)(=O)c2ccccc2)CCN1C(=O)Cc1ccc(-c2ccccc2)cc1` (centres undefined) it was “inactive”; in that of `Cc1ccc(-n2cnc3cc(C(=O)NCCC4=CCCCC4)ccc32)cc1Cl`, 18.4 µM (active); in that of `CN(c1ccccc1)S(=O)(=O)c1ccc(C(=O)NCCc2ccccc2)cc1`, “inactive”. On to `COc1ccc(N2CC(C(=O)NCCS(=O)(=O)N3CCN(c4ccccc4)CC3)CC2=O)cc1` (centres undefined), for which the Potency entry is “inactive”. With `CC(=NCc1ccco1)C1=C(O)c2ccccc2C1=O`, the Potency entry was “inactive”. Turning to `COc1cccc(CNCc2ccc3c(c2)OCO3)c1`, the Potency entry was “inactive”. `COc1ccccc1-c1ccnc(-n2ncc(C(=O)NCCCN3CCOCC3)c2C)n1`: the activity change, negative = growth inhibition is 7.6% [at 9.04 µM] (inactive). For the molecule `CCOc1ccc(S(=O)(=O)NCCC(=O)NCC2CCCO2)cc1` (centres undefined), the Potency entry was “inactive”. Consider `N=C1c2ccccc2-c2ccccc21`, for which the Potency result was “inactive”. The same measure, in the same setting: in the case of `CC(C)C(=O)Nc1nnc(Sc2ccc(N(C)C)cc2)s1` it was “inactive”. `O=C(NCC1(N2CCCCC2)CCCCC1)c1ccc(NS(=O)(=O)c2ccc(F)cc2)cc1`: the Potency result was “inactive”. Still for that read-out and setting: in the case of `COc1ccc(OC)c(S(=O)(=O)N2CCCC(C(=O)NCCc3ccccc3)C2)c1` (centres undefined) it was “inactive”. As to `CCCCCN(C(=O)CCC(=O)OCC(=O)NC1CCC(C)CC1)c1c(N)n(CCCC)c(=O)[nH]c1=O` (centres undefined), the Potency result is “inactive”. Same read-out and setting: in the case of `C/C(Cn1nnc2ccccc21)=N\OC(=O)c1cc(F)c(F)cc1Cl` it was “inactive”. `Cc1cc(NC(=O)COC(=O)/C=C/c2ccc(C)o2)no1`: the Potency entry was “inactive”. Still for that read-out and setting: the value for `COC(=O)c1c(NC(=O)CN2CCN(S(=O)(=O)c3ccccc3[N+](=O)[O-])CC2)sc2c1CCC(C)C2` (centres undefined) was “inactive”. `Cc1ccc(N2CCN(C3=NC(=O)/C(=C\c4cccs4)S3)CC2)cc1`: the Potency result was “inactive”. As for `O=C(O)C1CCCN1c1nc(Cl)ccc1[N+](=O)[O-]` (centres undefined), the Potency entry is “inactive”. Still for that read-out and setting: the value for `O=C(CNC(=O)c1ccc(Br)o1)Nc1ccccc1` was “inactive”; that for `Cc1ccc(NC(=O)c2ccc(CSc3ncnc4nc[nH]c34)cc2)c(C)c1` was 23.1 µM (active); that for `Cc1cccc(C(=O)Nc2ccc(-c3nc4ccccc4s3)c(C)c2)c1` was “inactive”. As for `CCOc1ccc(S(=O)(=O)NCCC(=O)N2CCCCCCC2)cc1`, the Potency entry was “inactive”. Still for that read-out and setting: in the case of `COc1ccc(-c2ccc3[nH]c4c(c3c2)CCN2C[C@H]3[C@H](C)ON(C)[C@H]3C[C@@H]42)cc1` it was 20.6 µM (active); in that of `CCC(=O)c1c[nH]c(C(=O)NCC2CCCO2)c1` (centres undefined), “inactive”; in that of `CCCCNC(=O)CSc1nccn1Cc1ccccc1`, “inactive”.

For the molecule `CCC1CCCCN1C(=O)CSc1nc2c(c(=O)n(C)c(=O)n2C)n1C` (centres undefined), the Potency result was “inactive”. Take `O=C(c1ccc(F)cc1)N1CCC(n2nnc3ccccc32)CC1`: the Potency result was “inactive”. Turning to `Cc1ccc(NS(=O)(=O)c2ccc(-c3ccc(=O)[nH]n3)o2)c(C)c1`, the Potency entry is “inactive”.

Consider `Brc1cccc[n+]1Cc1cccc(C[n+]2ccccc2Br)c1`, for which the Potency was 12.6 µM (active).

Take `Cc1nnsc1C(=O)N/N=C/c1cccc(C(F)(F)F)c1`: the Potency result was “inactive”. Take `CS(=O)(=O)c1ccc(Cl)c(NC(=O)COC(=O)c2ncc(Cl)c(Cl)c2Cl)c1`: the Potency result is “inactive”. On the same count and under the same terms, in the case of `O=C1CC(N2CCN(c3ccc(F)cc3)CC2)C(=O)N1c1ccccc1` (centres undefined) it was “inactive”; in that of `COc1cc2c(cc1O)C(SC)=NC(C)(C)C2`, 25.9 µM (active).

For the molecule `COc1ccc(CCC(=O)N2CCN(S(=O)(=O)c3ccc(OC)cc3)CC2)cc1`, the Potency result is “inactive”. Still for that read-out and setting: in the case of `COc1ccc(C(=O)NCCCN2CCOCC2)cc1Br` it was “inactive”. Regarding `CN1c2ccc([N+](=O)[O-])cc2C(C)(C)C12C=Cc1cc(C(=O)O)ccc1O2` (centres undefined), the Potency result was “inactive”. The same measure, in the same setting: in the case of `c1ccc2c(CNn3cnnc3)cccc2c1` it was “inactive”; in that of `COc1ccc(NC(=O)N2CC3(CCN(C(=O)c4cccn4C)CC3)C2)cc1`, “inactive”; in that of `CC1=CC=CC2=N/C(=N\S(=O)(=O)c3ccc(F)cc3F)c3ccccc3CN12`, “inactive”. On to `COc1cccc2cc(-c3nc(Cl)c4c5c(sc4n3)CC(C)CC5)c(=O)oc12` (centres undefined), for which the Potency result is “inactive”. `Cn1nccc1C(=O)NCC1CCC2(CCN(Cc3c(O)ccc4ccccc34)CC2)O1` (centres undefined): the Potency entry is “inactive”. Take `CN(Cc1ccccc1)S(=O)(=O)c1nnc(NC(=O)c2ccccc2F)s1`: the Potency result was “inactive”. Consider `Cc1nn(-c2ccccc2)c2c1C(=O)NC(=O)C(C)(C)C2`, for which the Potency result is “inactive”. On to `Cn1c(SCC(=O)Nc2nccs2)nnc1-c1cccnc1`, for which the Potency entry is “inactive”. On to `O=C(C1CCCN(S(=O)(=O)c2ccccc2)C1)N1CCN(c2ccc(F)cc2)CC1` (centres undefined), for which the Potency was 11.6 µM (active).

Consider `CCOC(=O)C1(CCOC)CCN(Cc2cc3ccccc3s2)CC1`, for which the Potency was 18.4 µM (active). Same read-out and setting: the value for `Cc1c(C)n(Cc2ccc(Cl)cc2)c2ccc(C(=O)NCCc3ccc(S(N)(=O)=O)cc3)cc12` was 18.4 µM (active); that for `CSc1ccc(CN(C)CC(=O)NCc2ccc(F)cc2)cc1` was “inactive”.

For `CCOCCOC(=O)C1=C(C)N(C)C(=O)NC1c1ccccc1F` (centres undefined), the Potency result was “inactive”. Take `Cc1cc(NS(=O)(=O)c2ccc(NC(=O)C(C)Oc3cccc(C)c3C)cc2)nc(C)n1` (centres undefined): the Potency entry was “inactive”. Turning to `Cc1cccc(NC(=O)C2CCN(S(=O)(=O)c3cccc4cccnc34)CC2)c1`, the Potency entry is “inactive”.

For `COc1ccccc1CNC(=O)CCCn1c(=O)c2ccccc2n(CC(=O)Nc2ccc(C)cc2Cl)c1=O`, the Potency was 14.6 µM (active). The same measure, in the same setting: the value for `O=C(Nc1cccc(Cl)c1N1CCOCC1)c1cccnc1` was “inactive”; that for `Cc1ccc(-n2nc3c(=O)n(C(C)C(=O)NCc4ccc5c(c4)OCO5)nc(C)c3c2C)cc1` (centres undefined) was 18.4 µM (active); that for `CCOC(=O)c1ccc(NC(=O)c2c(N)n(C)c(=O)[nH]c2=O)cc1` was “inactive”.

On to `CCOC(=O)N1CCN(C(=O)CSc2nc(=O)n3cccc(C)c3n2)CC1`, for which the Potency entry is “inactive”. Still for that read-out and setting: in the case of `CC1C(=O)Nc2ccc(S(=O)(=O)N3CCN(c4ccccc4F)CC3)cc2NC1=O` (centres undefined) it was 9.2 µM (active); in that of `Cc1ccc(NC(=O)CN(C)C(=O)Cn2nnc(-c3ccccc3)n2)cc1`, “inactive”. Same read-out and setting: the value for `O=C(Nc1ccc(Cl)cc1)C1c2cccc[n+]2CC(=O)N1Cc1ccc2c(c1)OCO2` (centres undefined) was 1.3 µM (active). As for `Nc1nnc(SCC(=O)Nc2ccc3nc(SCC(=O)Nc4ccccc4)sc3c2)s1`, the Potency was 13 µM (active).

As for `COc1ccc(C2/C(=C(/O)c3ccc4c(c3)CC(C)O4)C(=O)C(=O)N2Cc2ccncc2)cc1` (centres undefined), the Potency result is “inactive”. On the same count and under the same terms, in the case of `Cc1cc(C)cc(NC(=O)Cn2cnc3c(nnn3Cc3ccc(F)cc3)c2=O)c1` it was “inactive”; in that of `CCc1nc2ccc(C(=O)N3CCN(S(=O)(=O)CC)CC3)cn2c1N(C=O)CCC(C)C`, “inactive”. Same read-out and setting: in the case of `COc1ccc(Cn2c(=O)[nH]c3cc(C(=O)N4CCN(C(=O)c5ccco5)CC4)ccc3c2=O)cc1` it was 11.2 µM (active); in that of `CN[C@@H]1[C@@H](O)[C@@H](O[C@@H]2[C@H](O)[C@H](O[C@H]3OC(CN)=CC[C@H]3N)[C@@H](N)C[C@H]2N)OCC1(C)O` (some centres undefined), “inactive”. Consider `CCCCCCNCCn1cnc2c(N)ncnc21`, for which the Potency entry was “inactive”. Take `O=C(N/N=C/c1ccc(O)c2ccccc12)c1cccnc1`: the Potency entry was “inactive”. On to `COc1ccc(S(=O)(=O)Nc2ccc(S(=O)(=O)N3CCCCC3)cc2)cc1OC`, for which the Potency entry was “inactive”. On the same count and under the same terms, in the case of `O=C(O)CCC(=O)Nc1ccc(OCC2CCCO2)cc1` (centres undefined) it was “inactive”. In the case of `Cc1c(C)c2c(OCC(=O)N[C@@H](C(=O)O)c3ccccc3)cc3c(c2oc1=O)CCC(C)(C)O3`, the Potency result is “inactive”. Turning to `CC(=O)Nc1cccc(C(=O)Nc2nc(C)cs2)c1`, the Potency result was “inactive”. The same measure, in the same setting: in the case of `O=C(OCC(=O)c1cccs1)c1ccc([N+](=O)[O-])o1` it was “inactive”. The same measure, in the same setting: in the case of `CCN(C[C@H]1N[C@@](CC)(C(=O)OC)[C@H]2C(=O)N(Cc3ccccc3)C(=O)[C@@H]12)S(=O)(=O)c1ccccc1` it was “inactive”; in that of `CCCCn1c(N)c(N(CCC(C)C)C(=O)c2ccc(COc3ccccc3)o2)c(=O)[nH]c1=O`, “inactive”; in that of `O=C(NN=Cc1ccccc1O)NN=Cc1ccccc1O`, 4.11 µM (active). The same measure, in the same setting: the value for `C/C(=C/C(=O)N1CCN(C)CC1)C(=O)O` was “inactive”; that for `COc1ccc(C(=O)NCc2cn3ccccc3n2)cc1` was “inactive”. In the case of `O=C(CSc1nc(C2CC2)nc2ccccc12)Nc1cccc(O)c1`, the Potency result was “inactive”.

Source of the values: PubChem BioAssay AID686979 (National Center for Advancing Translational Sciences (NCATS), 2013).
